According to PubChem BioAssay (NCATS):
Results filed as inconclusive are left out. Entries that show only a call come without a potency. Active and inactive are the calls of the source. Unless noted, calls follow the shape of the dose curve; as a rule, active = well fitted curve in the direction sought with a large enough effect; inconclusive = small, poorly fitted or top-dose-only effect, or another doubt; inactive = no such curve, though single readings can be large; an effect the other way counts as inactive or inconclusive.

Assays:
[1] = target: Catechol O-methyltransferase (Homo sapiens) (UniProt P21964); experiment: Confirmatory Screen for Target Class Profiling of Small Molecule Inhibitors of Methyltransferases (AID 1745852; calls by dose curve; also: potency is read from the fitted curve at half-maximal effect); conditions: MTase-Glo luminescence, SAH detection, recombinant enzyme; measured here: COMT max response; stronger effect = lower value
[2] = target: Guanidinoacetate N-methyltransferase (Homo sapiens) (UniProt Q14353); experiment: as above; conditions: MTase-Glo luminescence, SAH detection, recombinant enzyme; activity change, negative = inhibition: at 57.3 µM (top of the series) unless noted; series mostly up to 57.3 µM
[3] = target: Nicotinamide N-methyltransferase (Homo sapiens) (UniProt P40261); experiment: as above; conditions: MTase-Glo luminescence, SAH detection, recombinant enzyme; measured here: NNMT max response; stronger effect = lower value
[4] = target: Phenylethanolamine N-methyltransferase (Homo sapiens) (UniProt P11086); experiment: as above; conditions: MTase-Glo luminescence, SAH detection, recombinant enzyme; measured here: PNMT max response; stronger effect = lower value
[5] = target: Glutathione peroxidase 1 (Homo sapiens) (UniProt P07203); experiment: Primary qHTS Assay for Inhibitors of Recombinant Selenoprotein Glutathione Peroxidase 1 (GPX1) (AID 1845191); conditions: recombinant GPX1, GR-coupled NADPH fluorescence, 15 min; series mostly up to 48.8 µM; also: nearly all actives have a fitted effect of over 65% in size
Summary of the method: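 NADPH consumption tracked by fluorescence at 340/450 nm between t=0 and t=15 min, room temperature. Final mix: 10 nM GPX1, 100 nM glutathione reductase, 1 mM GSH, 0.5 mM NADPH, 0.5 mM cumene hydroperoxide, 0.01% BSA; 30 min compound–enzyme preincubation.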

[6] = target: Phospholipid hydroperoxide glutathione peroxidase GPX4 (Homo sapiens) (UniProt P36969); experiment: Primary qHTS Assay for Inhibitors of Recombinant Selenoprotein Glutathione Peroxidase 4 (GPX4) (AID 1845192); conditions: recombinant GPX4, GR-coupled NADPH fluorescence, 15 min; series mostly up to 50 µM; also: nearly all actives have a fitted effect of over 65% in size
Summary of the method: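 NADPH consumption followed by fluorescence at 340/450 nm, t=0 and after 15 min at room temperature. Reaction started with cumene hydroperoxide (0.5 mM final) after 30 min compound–GPX4 preincubation; final 200 nM GPX4, 100 nM GR, 1 mM GSH, 0.5 mM NADPH.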

[7] = target: Luciferin 4-monooxygenase (Photinus pyralis) (UniProt P08659); experiment: Primary firefly luciferase (FLuc) qHTS assay for identification of artifact compounds. (AID 1845220); conditions: purified firefly luciferase, luminescence, 5 min; series mostly up to 54.1 µM; also: nearly all actives have a fitted effect of over 60% in size; also: potency is read from the fitted curve at half-maximal effect
Summary of the method: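 FLuc 10 nM; luciferin 10 uM; ATP 10 uM; Tris-acetate pH 7.6, Mg-acetate 10 mM; 15 min RT preincubation; 5 min reaction; luminescence.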

[8] = Primary fluorescence-based thiol-reactive (MSTI) qHTS assay for identification of artifact compounds. (AID 1845221); conditions: MSTI thiol-reactivity probe, 1 h; series mostly up to 53.8 µM; also: nearly all actives have a fitted effect of over 65% in size; also: potency is read from the fitted curve at half-maximal effect
Summary of the method: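 First, 4 uM MSTI in 2% DMSO/PBS pH 7.4 was dispensed; next, compounds were added; then plates sat 1 h at room temperature without light. Finally, emission at 598 nm was recorded.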

[9] = test system: Nanoluciferase (engineered Oplophorus gracilirostris luciferase); experiment: Primary Nanoluciferase (NLuc) qHTS assay for identification of artifact compounds. (AID 1845222); conditions: NLuc-conditioned medium, Nano-Glo luminescence, 5 min; series mostly up to 54.1 µM; also: potency is read from the fitted curve at half-maximal effect
Summary of the method: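 NLuc from S16 cell medium (1:55) plus test compounds, 15 min, room temperature. Luminescence after Nano-Glo (1:100) addition, 5 min.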

[10] = Primary redox qHTS assay for identification of artifact compounds. (AID 1845223); conditions: Amplex Red/HRP redox cycling with DTT, fluorescence; series mostly up to 53.8 µM; also: potency is read from the fitted curve at half-maximal effect
Summary of the method: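 Redox-cycling detection via DTT (250 uM final) oxidation coupled to Amplex Red (25 uM)/HRP (250 mU/mL) in HBSS. 15 min preincubation plus 30 min after DTT, room temperature. Ex/Em 525/598 nm; 4-parameter Hill fit against DMSO and 10 uM DA3003.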

Nicotinamide N-methyltransferase (Homo sapiens), sequence (P40261 whole entry, looked up): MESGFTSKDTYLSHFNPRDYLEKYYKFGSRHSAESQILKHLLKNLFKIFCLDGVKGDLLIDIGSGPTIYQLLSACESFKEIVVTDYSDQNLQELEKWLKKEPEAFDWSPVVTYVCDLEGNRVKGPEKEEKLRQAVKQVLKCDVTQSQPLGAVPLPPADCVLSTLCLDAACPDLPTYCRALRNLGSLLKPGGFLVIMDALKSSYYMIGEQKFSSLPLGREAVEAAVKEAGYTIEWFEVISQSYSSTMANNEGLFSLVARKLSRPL
Phenylethanolamine N-methyltransferase (Homo sapiens), sequence (P11086 whole entry, looked up): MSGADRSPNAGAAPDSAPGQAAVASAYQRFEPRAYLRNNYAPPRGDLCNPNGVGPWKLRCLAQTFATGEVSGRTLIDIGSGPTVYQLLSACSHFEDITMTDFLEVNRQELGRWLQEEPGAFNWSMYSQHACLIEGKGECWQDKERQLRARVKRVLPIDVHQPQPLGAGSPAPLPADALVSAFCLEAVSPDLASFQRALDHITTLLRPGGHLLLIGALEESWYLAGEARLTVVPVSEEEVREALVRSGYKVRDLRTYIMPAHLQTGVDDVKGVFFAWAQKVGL
Phospholipid hydroperoxide glutathione peroxidase GPX4 (Homo sapiens), sequence (P36969 whole entry, looked up): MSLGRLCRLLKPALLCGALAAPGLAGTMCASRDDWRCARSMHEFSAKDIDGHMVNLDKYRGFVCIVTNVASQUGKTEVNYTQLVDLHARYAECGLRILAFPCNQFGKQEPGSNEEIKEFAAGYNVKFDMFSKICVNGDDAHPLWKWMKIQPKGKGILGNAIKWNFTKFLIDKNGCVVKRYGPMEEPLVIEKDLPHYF
Catechol O-methyltransferase (Homo sapiens), sequence (P21964 whole entry, looked up): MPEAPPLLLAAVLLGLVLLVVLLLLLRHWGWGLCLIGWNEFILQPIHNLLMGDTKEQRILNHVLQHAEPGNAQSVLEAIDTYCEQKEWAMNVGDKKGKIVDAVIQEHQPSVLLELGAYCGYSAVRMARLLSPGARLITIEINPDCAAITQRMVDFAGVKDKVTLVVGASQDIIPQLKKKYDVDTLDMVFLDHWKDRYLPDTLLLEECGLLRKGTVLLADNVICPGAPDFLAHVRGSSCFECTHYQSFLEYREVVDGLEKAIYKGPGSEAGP
Glutathione peroxidase 1 (Homo sapiens), sequence (P07203 whole entry, looked up): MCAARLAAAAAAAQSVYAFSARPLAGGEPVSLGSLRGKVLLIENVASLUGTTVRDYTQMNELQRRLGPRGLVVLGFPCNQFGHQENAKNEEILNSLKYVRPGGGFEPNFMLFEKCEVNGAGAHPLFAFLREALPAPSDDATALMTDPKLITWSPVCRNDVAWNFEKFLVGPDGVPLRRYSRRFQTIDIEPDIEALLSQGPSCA

| Structure (SMILES) | activity [1] [%] | Potency [2] | activity [3] [%] | activity [4] [%] | Potency [5] | Potency [6] | Potency [7] | Potency [8] | Potency [9] | Potency [10] | activity change, negative = inhibition [2] |
| --- | --- | --- | --- | --- | --- | --- | --- | --- | --- | --- | --- |
| C[C@H](Oc1cc(-c2cnn(C3CCNCC3)c2)cnc1N)c1c(Cl)ccc(F)c1Cl | -64.7 | 27.1 µM (active) | -75.2 | -61.8 | inactive | inactive | inactive | inactive | inactive | inactive | – |
| CCn1c(-c2nonc2N)nc2c(C#CC(C)(C)O)ncc(OCC3CCCNC3)c21 (configuration not stated) | -1.89 | – | -28 | -3.65 | inactive | inactive | inactive | inactive | inactive | inactive | 0.279% |
| CC[C@H]1CN(c2nc(N)c(C(N)=O)nc2Cl)CCN1C1CCN(Cc2ccc(Cl)cc2)CC1 | -6.83 | – | -61.1 | -5.17 | inactive | inactive | inactive | inactive | inactive | inactive | -2.17% [at 29.8 µM] |
| CC(C)(O)c1ccc2c(c1)ncn2-c1cccc(-c2ccccc2C#N)c1 | -35.9 | 27.1 µM (active) | -41.8 | -37.6 | inactive | inactive | inactive | inactive | inactive | inactive | – |
| Cc1cc(NC(=O)NCCN2CCC(O)(Cc3ccccc3)CC2)c2ccccc2n1 | -2.12 | – | 2.4 | 0.991 | inactive | inactive | inactive | inactive | inactive | inactive | 0% |
| CCCSc1nc(N[C@@H]2C[C@H]2c2ccc(F)c(F)c2)c2nnn([C@@H]3C[C@H](OCCO)[C@@H](O)[C@H]3O)c2n1 | -40.7 | 48.2 µM (active) | -50.5 | -36.5 | inactive | inactive | inactive | inactive | inactive | inactive | – |
| Cc1nc(C#Cc2ccnc(Cl)c2)c(C)n1-c1ccc(F)cc1 | -47.3 | 30.4 µM (active) | -47.6 | -47.9 | inactive | inactive | inactive | inactive | inactive | inactive | – |
| C=C1C(=O)OC2C(OC(=O)C=C(C)C)C(C)=C3C(=O)C=C(C)C3C(O)C12 (configuration not stated) | -65.9 | – | 2.7 | 4.72 | inactive | inactive | inactive | inactive | 7.4 µM (active) | inactive | -0.769% |
| CCOC(=O)c1cnc2ccc(-c3cncc(NS(=O)(=O)c4ccccc4)c3)cn12 | -38.9 | 42.9 µM (active) | -25.7 | -35.9 | inactive | inactive | inactive | inactive | inactive | inactive | – |
| CCC(=O)N1CCOc2c(cc(-c3ccc(OC)c(OC)c3)cc2OC[C@H]2CCCN(C)C2)C1 | -13.1 | – | -10.5 | -9.1 | inactive | inactive | inactive | inactive | inactive | inactive | -8.77% |
| CS(=O)(=O)Nc1ccc2oc3c(OC(F)F)ccc(C(=O)Nc4c(Cl)cncc4Cl)c3c2c1 | -3.19 | – | -19.3 | -4.54 | inactive | inactive | inactive | inactive | inactive | inactive | -1.02% |
| CC(C)(C)c1ccc(C(=O)Nc2cc(Cl)c(Br)cc2C(=O)O)cc1 | -14 | – | -40.5 | -22 | inactive | inactive | 6.75 µM (active) | inactive | inactive | inactive | -8.07% |
| CN1CCN(Cc2ccc(NC(=O)Cc3ccc(Oc4cc(NC(=O)C5CC5)ncn4)cc3)cc2C(F)(F)F)CC1 | -8.91 | – | -29.5 | -13.7 | inactive | inactive | inactive | inactive | inactive | inactive | 0.726% |
| COc1ccccc1OCCNCC(O)CCOc1cccc2[nH]c3ccccc3c12 (configuration not stated) | -5.33 | – | -4.12 | -93.1 | inactive | inactive | inactive | inactive | inactive | inactive | 2.56% |
| CC(C)c1cc2c(N3CCN(C4=NCC(C)(C)S4)CC3)ncnc2s1 | -1.24 | – | -65.8 | -7.2 | inactive | inactive | inactive | inactive | inactive | inactive | 0.38% |
| Cn1cc(-c2ccc(F)c(C(F)(F)F)c2)nc1C1CCN(c2ncnc3[nH]ncc23)CC1 | 2.12 | – | -37.5 | -1.21 | inactive | inactive | inactive | inactive | inactive | inactive | 1.12% [at 9.47 µM] |
| COc1cc2c(Nc3cc(F)c(Cl)c(Cl)c3)ncnc2cc1OCC1CCCN(C)CCC1 | -15.2 | – | -13.9 | -10.4 | inactive | inactive | inactive | inactive | inactive | inactive | -2.91% |
| CN(C)c1ccc(NC(=O)NS(=O)(=O)c2ccc(Cl)cc2)cc1 | -53.7 | 27.1 µM (active) | -25 | -83.5 | inactive | inactive | – | 1.89 µM (active) | inactive | 3.36 µM (active) | – |
| N#Cc1cnc2c(Cl)cc(NCc3cn(CCN4CCCCCC4)nn3)cc2c1Nc1ccc(F)c(Cl)c1 | -24.8 | 15.2 µM (active) | -26.2 | -36.9 | inactive | inactive | inactive | – | inactive | inactive | – |
| C=CC(=O)Nc1ccc(CN2C(=O)N(c3cc(OC)cc(OC)c3)Cc3cnc(Nc4ccc(N5CCN(C)CC5)cc4)nc32)cc1 | -18.9 | – | -1.46 | -2.5 | inactive | inactive | inactive | – | inactive | inactive | -0.849% |
